Assay results from PubChem BioAssay (NCATS).
Several values for one entry are separate records, joined by “and”; a condition that tells them apart may be missing. Equal values may be shown once. Records with an inconclusive call do not appear. Activity calls are given as the source filed them. Calls follow the shape of the dose curve; as a rule, active = well fitted curve in the direction sought with a large enough effect; inconclusive = small, poorly fitted or top-dose-only effect, or another doubt; inactive = no such curve, though single readings can be large; an effect the other way counts as inactive or inconclusive.

Key:
[1] = biological target: Cellular tumor antigen p53 (Homo sapiens) (UniProt P04637); assay: Primary qHTS for small molecule compounds that upregulate eGFP-tagged delta133p53alpha (in N-terminal) cells. (AID 2060322); conditions: NCI-H358 eGFP-delta133p53alpha fluorescence, 24 h; activation: hits give high values; also: nearly all actives have a fitted effect of over 75% in size; also: potency is read from the fitted curve at half-maximal effect;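 as to activation: cells pre-induced with doxycycline then dosed without doxycycline; 0% = DMSO vehicle and 100% = reference activator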
Sequence of Cellular tumor antigen p53 (Homo sapiens) (P04637 whole entry, looked up): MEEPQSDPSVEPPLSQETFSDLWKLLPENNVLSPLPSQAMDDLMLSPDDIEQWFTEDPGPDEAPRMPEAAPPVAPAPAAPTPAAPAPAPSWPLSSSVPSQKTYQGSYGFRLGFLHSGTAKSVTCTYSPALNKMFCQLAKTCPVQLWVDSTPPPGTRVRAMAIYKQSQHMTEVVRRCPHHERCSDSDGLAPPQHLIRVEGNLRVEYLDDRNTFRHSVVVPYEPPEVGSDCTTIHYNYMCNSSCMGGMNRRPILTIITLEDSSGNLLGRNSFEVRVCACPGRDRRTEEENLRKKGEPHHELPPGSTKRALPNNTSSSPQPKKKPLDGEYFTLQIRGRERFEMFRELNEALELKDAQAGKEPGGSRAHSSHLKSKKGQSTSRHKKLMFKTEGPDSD
How it was run: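 NCI-H358 cells pre-induced 24 h with 10 ng/ml doxycycline for eGFP-delta133p53alpha, plated dox-free and exposed 24 h at 37C to titrated compounds. Fixed, Hoechst-stained; gated GFP peak intensity by laser scanning cytometry, normalized to DMSO (0%) and 57.5 uM 5-azacytidine (100%).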

[2] = biological target: Aldehyde dehydrogenase, mitochondrial (Homo sapiens) (UniProt P05091); assay: qHTS for Inhibitors of the Aldehyde Dehydrogenase Family (ALDH2) Primary screen (AID 2061308); conditions: ALDH2 enzyme inhibition qHTS, 1536-well; series mostly up to 56 µM;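 also: plate controls were vehicle for no effect and reference inhibitor for full effect; nearly all actives have a fitted effect of over 55% in size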
[3] = biological target: Retinaldehyde dehydrogenase 3 (Homo sapiens) (UniProt P47895); assay: qHTS for Inhibitors of the Aldehyde Dehydrogenase Family (ALDH1A3) Validation screen (AID 2061312); conditions: ALDH1A3 enzyme inhibition qHTS validation, fluorescence; series mostly up to 84.7 µM; also: % is scaled to controls: 0 for no effect and ±100 for the full control effect; nearly all actives have a fitted effect of over 45% in size
[4] = biological target: Retinaldehyde dehydrogenase 3 (Homo sapiens) (UniProt P47895); assay: qHTS for Inhibitors of the Aldehyde Dehydrogenase Family (ALDH1A3) Primary screen (AID 2061315); conditions: ALDH inhibition qHTS; series mostly up to 56 µM;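 also: plate controls were DMSO vehicle for no effect and reference inhibitor for full effect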

Cn1ncnc1COc1nn2c(-c3cc(F)ccc3F)nnc2cc1C(C)(C)C
inactive: activation [1] -11.9% | Potency [2] | Potency [3] | Potency [4]

CC(=O)NC1=NN(C(C)=O)C(C)(c2ccccc2)S1 (stereo not given)
active: Potency [1] 12 µM
inactive: Potency [2] | Potency [3] | Potency [4]

Cc1cc(C(=O)Nc2cccc(C(=O)Nc3cccc(C(F)(F)F)c3)c2)on1
inactive: activation [1] -7.16% | Potency [2] | Potency [3] | Potency [4]

c1cc(OCCCN2CCCCC2)ccc1CN1CCCCC1
inactive: activation [1] 5.25% | Potency [2] | Potency [3] | Potency [4]

CN(C)CCc1c[nH]c2ccc(C[C@H]3COC(=O)N3)cc12
inactive: activation [1] -0.837% and -21.4% and -11.5% | Potency [2] | Potency [3] | Potency [4]

CN1CCC(c2c[nH]c3ccc(NC(=O)c4ccc(F)cc4)cc23)CC1
inactive: activation [1] -11% | Potency [2] | Potency [3] | Potency [4]

CC(C)Oc1ccc(-c2cnc3c(-c4ccnc5ccccc45)cnn3c2)cc1
inactive: activation [1] -6.21% | Potency [2] | Potency [3] | Potency [4]

CC1(C)[C@H]2C[C@H](C/C=C\CCCC(=O)O)[C@@H](NC(=O)c3csc4ccc(O)cc34)[C@@H]1C2
inactive: activation [1] -4.77% | Potency [2] | Potency [3] | Potency [4]

c1ccc(C(OC2CCN(CCCc3nn[nH]n3)CC2)c2ccccc2)cc1
inactive: activation [1] -4.77% | Potency [2] | Potency [3] | Potency [4]

CCOC(=O)C(CCc1ccccc1)NC1CCCN2CCCC(C(=O)O)N2C1=O (stereo not given)
inactive: activation [1] -9.55% | Potency [2] | Potency [3] | Potency [4]
